From PubChem BioAssay
G9a block = qHTS Assay for Inhibitors of Histone Lysine Methyltransferase G9a; Histone-lysine N-methyltransferase EHMT2 (Homo sapiens), Q96KQ7; G9a H3K9 monomethylation, AlphaScreen, 2 h; Potency, µM (series often up to 102 µM), usual class: inhibitors; 350,000 compounds, 8.8% hits; note: nearly all actives have a fitted effect of over 75% in size
Target sequence (Q96KQ7 913-1193 limits assumed): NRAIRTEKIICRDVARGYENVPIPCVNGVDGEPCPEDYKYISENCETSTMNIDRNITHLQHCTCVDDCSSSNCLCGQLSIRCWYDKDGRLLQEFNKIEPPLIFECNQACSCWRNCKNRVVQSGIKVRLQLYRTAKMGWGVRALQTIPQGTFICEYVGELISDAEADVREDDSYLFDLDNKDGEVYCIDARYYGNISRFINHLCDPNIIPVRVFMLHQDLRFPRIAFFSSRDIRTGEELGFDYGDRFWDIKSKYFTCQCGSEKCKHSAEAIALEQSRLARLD
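AlphaScreen read-out: biotin-H3K9 peptide (500 nM) methylation by 20 nM enzyme with 20 uM SAM, 2 h at room temperature after 15 min compound preincubation; anti-monomethyl H3K9 antibody plus donor/acceptor beads, 10 min dark.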
HP1b chromo inh = HTS for Inhibitors of HP1-beta Chromodomain Interactions with Methylated Histone Tails | Chromobox protein homolog 1 (Homo sapiens), P83916 | AlphaScreen HP1-beta / biotin-H3K9me3 peptide binding | Potency, µM (series often up to 114 µM), usual class: inhibitors | 390,000 compounds, 0.56% hits; note: nearly all actives have a fitted effect of over 70% in size
Target sequence (P83916 whole entry, looked up): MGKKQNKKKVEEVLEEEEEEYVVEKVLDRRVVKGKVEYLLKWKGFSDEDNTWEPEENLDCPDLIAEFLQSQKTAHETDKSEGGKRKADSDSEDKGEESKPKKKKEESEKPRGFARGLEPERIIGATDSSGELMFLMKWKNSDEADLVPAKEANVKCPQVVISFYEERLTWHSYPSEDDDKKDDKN
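AlphaScreen: HP1-beta (50 nM) preformed 30 min with biotin-H3(1-18)K9me3 peptide (50 nM) in PBS pH 7.4, 0.01% Tween-20. Compound added for 30 min at RT, then streptavidin donor/nickel chelate acceptor beads (10 ug/mL) for 30 min.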
BAZ2B inh = qHTS Assay for Inhibitors of BAZ2B. AlphaScreen BAZ2B-H3K14Ac peptide displacement. Potency, µM (titrated, usually from 114 µM), hits mostly inhibitors. 360,000 compounds, 4.4% hits; note: nearly all actives have a fitted effect of over 60% in size
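In this displacement format the biotinylated H3(5-23) peptide acetylated at Lys14 serves as ligand at 50 nM, with BAZ2B at 50 nM in PBS pH 7.4 containing 0.01% Tween-20. Donor and acceptor beads are 10 ug/mL final.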
GLS inhibitor = qHTS for Inhibitors of Glutaminase (GLS); GLS enzymatic activity, qHTS titration; AID 624170, 2012; 410,000 compounds, 0.21% hits; Potency, µM (top dose mostly 45.5 µM), actives largely listed as inhibitors; Glutaminase kidney isoform, mitochondrial (Homo sapiens), O94925
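Compounds were pin-transferred onto hKGA, after which L-glutamine (1 mM solution) and a detection mix of glutamate oxidase, HRP and Amplex Red were added. Initial and 30 min RT fluorescence reads were collected.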
JMJD2A Tudor = qHTS Assay for Inhibitors of JMJD2A-Tudor Domain; Lysine-specific demethylase 4A (Homo sapiens), O75164; AlphaScreen JMJD2A-Tudor / H3K4me3 peptide binding; Potency, µM (series often up to 114 µM), hits mostly inhibitors; 390,000 compounds, 4.4% hits; note: nearly all actives have a fitted effect of over 50% in size
Hits are given with their value; n = inactive; u = inconclusive; x = not tested or not shown; ! = not active in a repeat; [ ] = dose if it differs, or a comment. Shown are actives, neighbours in structure and some others; about 10% of the full set was active somewhere. Calls come from the whole dose curve; as a rule, active = well fitted curve in the direction sought with a large enough effect; inconclusive = small, poorly fitted or top-dose-only effect, or another doubt; inactive = no such curve, though single readings can be large; an effect the other way counts as inactive or inconclusive.

SMILES	G9a block	HP1b chromo inh	BAZ2B inh	GLS inhibitor	JMJD2A Tudor
Cc1cc(C)n(-c2nc(C)c(C)c(=O)n2CC(=O)Nc2cccc([N+](=O)[O-])c2)n1	6.3µM	n	n	n	u
COc1cccc(C2Nc3c(F)cc(Br)cc3C3C=CCC32)c1OC (configuration not stated)	n	n	n	n	n
COc1ccccc1N=NNc1ccccc1OC	x	x	x	n	x
CC[n+]1c(-c2ccc(C)cc2)csc1Nc1c(C)n(C)n(-c2ccccc2)c1=O	8.91µM	u	u	n	u
CN1CCN(C(=O)CSc2nc(-c3cccs3)cc(-c3cccs3)c2C#N)CC1	40µM	n	n	n	n
Cc1occc1-c1n[nH]c(=S)n1-c1ccccc1	5µM	n	n	n	7.1µM
CN(Cc1c(O)ccc2c1oc(=O)c1ccccc12)C1CCCCC1	u	u	5.62µM	n	3.98µM
CCOc1ccc(NC(=O)CN(C)S(=O)(=O)c2ccc3c(c2)CCC(=O)N3)cc1	n	n	n	n	n
CC(=O)c1ccccc1OCC(O)CN1CCN(CCN2C(=O)c3cccc4cccc(c34)C2=O)CC1 (configuration not stated)	n[12.7 µM]	n	n	n	n
Cc1ccc(N(C(=O)Cn2nnc(-c3ccc(C)o3)n2)C(C(=O)NC2CCCC2)c2ccncc2)cc1 (configuration not stated)	n	n	n	n	n
COc1cc(/C=C2\C(=O)ON=C2c2ccccc2)cc(Br)c1O	35µM	28µM	40µM	n	25µM
CCC(=O)NC(c1ccc(OC)c(OC)c1)c1cc(Cl)c2cccnc2c1O (configuration not stated)	x	n	40µM	n	n
O=C(CCSc1ccccn1)c1ccccc1	u	n	n	n	n
CCN(CC)c1cc(Cl)c2nonc2c1N	32µM	u	u	u	u
CN1C(=O)C(=C2CCCCCC2)SC1=S	44.7µM	n	n	n	n
O=S(=O)(Nc1ccc(N2CCOCC2)cc1)c1cccs1	n[12.7 µM]	n	n	n	n
O=C(NC(=S)N1CCCCCC1)C1CC1	28µM	n	n	n	n
COc1ccc(NC(=S)N2CCN(S(=O)(=O)c3ccc(OC)cc3)CC2)cc1	x	n	u	n	89µM
COc1ccc(-c2cc(=O)c3c(O)cc(OC4OC(COC5OC(C)C(O)C(O)C5O)C(O)C(O)C4O)cc3o2)cc1O (configuration not stated)	n[12.7 µM]	n	n	n	n
COc1cccc2c1[C@@H]1CN(CCCCn3c(=O)[nH]c4c(sc5ncc(-c6ccccc6)nc54)c3=O)C[C@@H]1CO2	12.6µM	n	u	n	u
COc1ccc(C(=O)CCNc2ccc3c(c2)OCCO3)cc1	3.2µM	n	n	n	n
O=C(CCCCCn1c(=S)[nH]c2ccccc2c1=O)N1CCOCC1	35µM	n	n	x	n
COc1ccccc1OCCNC(=O)CC(NC(C)=O)c1ccccc1 (configuration not stated)	79µM	n	n	n	n
CC1(C)CC(=O)c2cc(-c3nc(-c4ccc(Br)cc4)cs3)c(=O)n(-c3ccccc3)c2C1	n	n	n	n	n
CC1CCN(C(CNS(=O)(=O)c2ccccc2)c2ccccc2)CC1 (configuration not stated)	n[2.33 µM]	n	n	n	n
CCCCCCCCCCCCCCCCCCNc1ccn(C2OC(COP(=O)(O)OCC3OC(n4cc(F)c(=O)[nH]c4=O)CC3O)C(O)C2O)c(=O)n1 (configuration not stated)	x	n	x	n	56µM
COC(=O)CSc1nc2ncccc2[nH]1	u	n	n	n	n
C/C(=N\NC(N)=S)c1ccc2c(c1)OCCO2	x	n	n	n	n
COc1ccc(OC)c(CNC(=O)Cn2ncc3c([nH]c4ccc(C)cc43)c2=O)c1	n	n	n	n	n
